We go through 23 compounds from PubChem BioAssay (EPA / NIEHS).

Test [1] is described as follows: ATG_PXRE_CIS: Attagene CIS-FACTORIAL HepG2 Assay for human Pregnane X Receptor Element (PXRE) (AID 2282957). The following applies: HepG2 Attagene CIS-FACTORIAL PXRE reporter, mRNA; actives raise or lower the signal. In outline:
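Cis-element reporter mRNA in human hepatoma HepG2 cells is measured 24 h post-dosing by RT-PCR, primer-extension labeling and capillary electrophoresis; gain or loss of signal is fitted relative to DMSO.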

Test [2] is described as follows: ATG_PPRE_CIS: Attagene CIS-FACTORIAL HepG2 Assay for human Peroxisome Proliferator-activated Response Element (PPRE) (AID 2282958). The following applies: HepG2 PPRE cis-element reporter, Attagene transcription factor profiling; actives raise or lower the signal. The method, boiled down:
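HepG2, transient MRTU transfection (cis promoter elements, endogenous TFs). 24 h dosing. RNA → oligo(dT) RT → PCR → 6-FAM primer extension → HpaI digest → CE. Bidirectional fit vs DMSO.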

A short description of test [3]: ATG_RORE_CIS: Attagene CIS-FACTORIAL HepG2 Assay for human RAR-related Orphan Receptor Element (RORE) (AID 2282959). The following applies: HepG2 Attagene cis-factorial RORE reporter, mRNA; actives raise or lower the signal. In outline: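 Transient MRTU transfection of human HepG2 liver cells (FuGene 6); 24 h compound exposure; TriZol RNA, oligo(dT) RT, PCR, FAM labeling, HpaI cut, CE fragment analysis. DMSO = negative control/baseline.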

The nature of test [4]: ATG_Sox_CIS: Attagene CIS-FACTORIAL HepG2 Assay for human SRY-box transcription factor (SOX) (AID 2282960). The following applies: HepG2 Attagene cis-factorial SOX reporter, mRNA; actives raise or lower the signal. In outline:
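Endogenous factor activity in human liver HepG2 cells carrying transfected cis-regulated reporter units. RNA taken 24 h post-dose, reverse-transcribed, PCR-amplified and sized by capillary electrophoresis. Gain or loss of signal fitted relative to DMSO.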

In test [5] the target is Transcription factor Sp1 (Homo sapiens) (UniProt P08047). The test can be described thus: ATG_Sp1_CIS: Attagene CIS-FACTORIAL HepG2 Assay for human Specificity Protein 1 (Sp1) (AID 2282961). The following applies: HepG2 Sp1 cis-reporter transcription, actives raise or lower the signal. The method, boiled down:
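Transient MRTU-transfected HepG2, 24 h compound exposure. Total RNA → oligo(dT) RT → PCR of reporter → 6-FAM primer extension → HpaI digest → CE. Endpoint fitted both directions vs DMSO.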

Test [6] in a line: ATG_SREBP_CIS: Attagene CIS-FACTORIAL HepG2 Assay for human Sterol Regulatory Element Binding (SREBP) (AID 2282962). The following applies: HepG2 Attagene cis-factorial SREBP reporter, mRNA; actives raise or lower the signal. In outline: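 HepG2 cells transiently transfected with multiplexed cis-promoter reporter units sensing endogenous transcription factors; reporter mRNA measured 24 h after dosing by RT-PCR, 6-FAM labeling, HpaI digestion and capillary electrophoresis. Bidirectional fit versus DMSO.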

The target in test [7] is Signal transducer and activator of transcription 3 (Homo sapiens) (UniProt P40763). Description: ATG_STAT3_CIS: Attagene CIS-FACTORIAL HepG2 Assay for human Signal Transducer and Activator of Transcription 3 (STAT3) (AID 2282963). The following applies: HepG2, Attagene cis-factorial STAT3 reporter transcription; actives raise or lower the signal. The method, boiled down: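 HepG2 cells transiently transfected with cis-element-driven multiple reporter transcription units; after 24 h chemical exposure, reporter mRNA measured by RT-PCR, 6-FAM primer-extension labelling, HpaI digestion and capillary electrophoresis. Bidirectional fitting versus DMSO baseline.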

Test [8] is described as follows: ATG_TA_CIS: Attagene CIS-FACTORIAL HepG2 Assay for human TA Basal Promoter (AID 2282964). The following applies: HepG2 Attagene CIS-factorial TA basal promoter reporter; actives raise or lower the signal. In outline:
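Fluorescence from labelled RT-PCR reporter fragments, separated by capillary electrophoresis, gives the signal. Cells: HepG2 transiently carrying multiple reporter units, 24 h chemical dosing. Gain or loss relative to DMSO.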

Test [9] is described as follows: ATG_TCF_b_cat_CIS: Attagene CIS-FACTORIAL HepG2 Assay for human T-Cell-Factor with beta-catenin (TCF/b-cat) (AID 2282965). The following applies: HepG2 TCF/beta-catenin cis-reporter transcription, actives raise or lower the signal. The method, boiled down:
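HepG2 cells transiently transfected with multiple cis-promoter-regulated reporter transcription units, so endogenous transcription factor activity is measured. Reporter mRNA read 24 hours after dosing by RT-PCR, fluorescent labelling and capillary electrophoresis; bidirectional fitting against DMSO.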

Test [10] can be described thus: ATG_TAL_CIS: Attagene CIS-FACTORIAL HepG2 Assay for human TAL Basal Promoter (AID 2282966).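 Further: background control endpoint measuring basal TAL promoter reporter mRNA not a specific factor.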 The following applies: HepG2 Attagene cis-factorial TAL promoter reporter; actives raise or lower the signal. The method, boiled down: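 In this cell-based multiplex, HepG2 liver cells bearing cis-promoter reporter constructs are dosed for 24 hours. Total RNA is reverse-transcribed and amplified, labelled fragments are sized by capillary electrophoresis, and signal changes are fitted bidirectionally versus DMSO.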

Activity calls are given as the source filed them. How the source made its calls: active means hit-call score of the fitted dose curve at least 0.9, where 1 is the maximum; inactive means score below 0.9.

Transcription factor Sp1 (Homo sapiens), sequence (P08047 whole entry, looked up): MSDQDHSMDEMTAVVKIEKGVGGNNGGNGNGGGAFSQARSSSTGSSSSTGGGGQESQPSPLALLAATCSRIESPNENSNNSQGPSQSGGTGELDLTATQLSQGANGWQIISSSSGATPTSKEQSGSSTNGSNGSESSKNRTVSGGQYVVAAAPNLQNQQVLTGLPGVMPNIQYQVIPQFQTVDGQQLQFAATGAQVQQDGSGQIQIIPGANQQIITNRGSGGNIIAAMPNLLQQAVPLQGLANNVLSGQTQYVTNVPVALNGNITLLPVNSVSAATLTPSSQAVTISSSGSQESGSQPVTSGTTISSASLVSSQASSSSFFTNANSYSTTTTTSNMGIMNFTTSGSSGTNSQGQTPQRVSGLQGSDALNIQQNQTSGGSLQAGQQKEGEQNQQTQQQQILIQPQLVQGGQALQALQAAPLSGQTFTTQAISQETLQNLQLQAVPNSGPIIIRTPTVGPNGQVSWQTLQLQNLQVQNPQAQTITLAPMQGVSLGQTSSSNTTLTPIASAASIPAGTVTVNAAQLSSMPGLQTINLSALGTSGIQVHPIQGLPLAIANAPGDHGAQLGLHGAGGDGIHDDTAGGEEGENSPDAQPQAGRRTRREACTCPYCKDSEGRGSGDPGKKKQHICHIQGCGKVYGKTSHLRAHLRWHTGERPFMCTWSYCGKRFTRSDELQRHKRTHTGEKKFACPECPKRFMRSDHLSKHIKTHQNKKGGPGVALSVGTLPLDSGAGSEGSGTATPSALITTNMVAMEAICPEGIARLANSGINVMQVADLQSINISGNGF
Signal transducer and activator of transcription 3 (Homo sapiens), sequence (P40763 whole entry, looked up): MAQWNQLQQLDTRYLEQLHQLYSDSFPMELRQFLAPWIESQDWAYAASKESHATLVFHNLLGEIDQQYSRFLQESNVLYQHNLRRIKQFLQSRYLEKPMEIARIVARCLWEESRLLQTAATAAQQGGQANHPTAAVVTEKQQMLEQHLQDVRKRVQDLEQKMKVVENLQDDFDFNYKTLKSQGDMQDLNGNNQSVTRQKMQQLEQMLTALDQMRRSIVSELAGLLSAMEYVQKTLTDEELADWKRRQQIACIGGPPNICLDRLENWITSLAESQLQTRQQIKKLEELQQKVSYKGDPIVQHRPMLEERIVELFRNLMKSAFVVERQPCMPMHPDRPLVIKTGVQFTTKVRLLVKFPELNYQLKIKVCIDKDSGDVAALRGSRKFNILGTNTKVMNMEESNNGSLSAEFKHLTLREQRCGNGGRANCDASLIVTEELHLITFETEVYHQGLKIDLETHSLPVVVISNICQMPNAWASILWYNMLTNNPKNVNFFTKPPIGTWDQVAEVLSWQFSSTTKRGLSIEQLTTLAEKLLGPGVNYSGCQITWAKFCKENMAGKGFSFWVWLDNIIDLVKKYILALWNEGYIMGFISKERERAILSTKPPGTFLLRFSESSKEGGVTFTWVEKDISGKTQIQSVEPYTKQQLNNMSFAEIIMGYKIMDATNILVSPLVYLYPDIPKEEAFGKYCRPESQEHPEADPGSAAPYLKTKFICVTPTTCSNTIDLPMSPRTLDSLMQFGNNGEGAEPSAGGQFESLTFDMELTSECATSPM

Consider `O=C(O)COc1cc(Cl)c(Cl)cc1Cl`, for which the compound was classed as inactive in test [1], in test [3], in test [4], in test [5], in test [6] and in test [7]. The compound was classed as inactive in test [8], in test [9] and in test [10]. For the same compound, the AC50 in test [2] is 33.5 µM (active).

For the compound `CC(=Cc1ccccc1)[N+](=O)[O-]`, the AC50 in test [1] is 4.02 µM (active). The compound was called inactive in test [2], in test [3], in test [4], in [5], in test [6] and in [7]. Moreover, the compound was classed as inactive in test [8], in test [9] and in test [10].

For the compound `CCC[CH2][Sn]([CH2]CCC)([CH2]CCC)[CH2]CCC`, the AC50 in test [1] is 18.3 µM (active); in test [2], 2.2 µM (active); in test [4], 11.1 µM (active); in [5], 9.76 µM (active); in test [6], 2.82 µM (active); in test [7], 11.1 µM (active). Further, the AC50 in test [8] is 17.1 µM (active); in test [9] it was 15.3 µM (active). In addition, the compound was classed as inactive in [3] and in test [10].

On to `Nc1ncn[nH]1`, for which the result in test [1], in test [2], in test [3], in test [4], in test [5] and in test [6] was inactive. The call in test [7], in [8], in test [9] and in test [10] was inactive.

As to `O=C=Nc1ccc(Cl)cc1`, the compound was called inactive in test [1], in test [2], in test [3], in [4], in [5] and in [6]. The outcome in [7], in [8], in test [9] and in test [10] was inactive.

As to `OC(Cc1ccccc1Cl)(Cn1[nH]cnc1=S)C1(Cl)CC1` (stereo not drawn), the AC50 in test [1] was 4.27 µM (active); in test [4] it was 145 µM (active). Besides, the call in test [2], in test [3], in test [5], in test [6], in test [7] and in test [8] was inactive. For the same compound, the compound was called inactive in [9] and in [10].

`CC(C)[C@@H](Nc1ccc(C(F)(F)F)cc1Cl)C(=O)OC(C#N)c1cccc(Oc2ccccc2)c1` (stereo partly drawn): the AC50 in [1] was 0.693 µM (active). Moreover, the call in [2], in [3], in test [4], in test [5], in test [6] and in test [7] was inactive. For the same compound, the outcome in [8], in [9] and in [10] was inactive.

Turning to `COc1ccc(N)cc1`, the compound was classed as inactive in test [1], in test [2], in [3], in test [4], in test [5] and in test [6]. Moreover, the call in test [7], in [8], in [9] and in test [10] was inactive.

`CC(C)(c1ccc(O)c(-c2ccccc2)c1)c1ccc(O)c(-c2ccccc2)c1`: the half-maximal activity concentration (AC50) in [1] was 0.965 µM (active). In addition, the result in [2], in test [3], in test [4], in [5], in test [6] and in [7] was inactive. In addition, the compound was classed as inactive in test [8], in [9] and in test [10].

For the compound `CCCCS(=O)(=O)Cl`, the outcome in test [1], in test [2], in [3], in test [4], in [5] and in test [6] was inactive. Moreover, the result in [7], in [8], in test [9] and in [10] was inactive.

Consider `CN(CCCC(O)c1cccnc1)N=O` (stereo not drawn), for which the compound was called inactive in test [1], in [2], in test [3], in test [4], in [5] and in test [6]. Further, the result in [7], in test [8], in [9] and in test [10] was inactive.

As to `C=CCOC(N)=O`, the outcome in test [1], in test [2], in test [3], in [4], in [5] and in [6] was inactive. For the same compound, the compound was classed as inactive in test [7], in test [8], in [9] and in test [10].

In the case of `CCOP(=S)(OCC)SCS(=O)(=O)C(C)(C)C`, in test [1], the AC50 was 4.12 µM (active). For the same compound, the result in [2], in test [3], in [4], in [5], in test [6] and in test [7] was inactive. Besides, the call in [8], in test [9] and in [10] was inactive.

Turning to `C[C@H]1C(=O)O[C@@H]2CCN3CC=C(COC(=O)[C@](C)(O)[C@]1(C)O)[C@H]23`, the compound was called inactive in test [1], in test [2], in [3], in test [4], in test [5] and in test [7]. Also, the compound was called inactive in test [8], in test [9] and in test [10].

In the case of `Cc1cccc(N=Nc2ccc(N(C)C)cc2)c1`, the half-maximal activity concentration (AC50) in test [1] is 10.5 µM (active). The result in [2], in test [3], in [4], in [5], in test [6] and in [7] was inactive. The compound was classed as inactive in test [8], in test [9] and in test [10].

For the compound `Nc1nc(=S)[nH][nH]1`, the result in test [1], in test [2], in test [3], in [4], in [5] and in test [6] was inactive. Also, the result in test [7], in test [8], in test [9] and in test [10] was inactive.

With `CC(C=O)Cc1ccc2c(c1)OCO2` (stereo not drawn), the AC50 in test [1] is 17 µM (active). For the same compound, the compound was classed as inactive in test [2], in test [3], in test [4], in test [5], in [6] and in test [7]. Also, the compound was classed as inactive in [8], in test [9] and in test [10].

Take `N#CCCC(Br)(C#N)CBr` (stereo not drawn): the AC50 in [1] is 33.4 µM (active); in [4] it was 49.4 µM (active); in test [5] it was 49.2 µM (active); in test [9], 51 µM (active). Besides, the result in test [2], in [3], in test [6], in [7], in [8] and in test [10] was inactive.

With `CN(C1CCCCC1)C1CCCCC1`, the AC50 in test [1] was 31.7 µM (active). Besides, the outcome in [2], in [3], in test [4], in test [5], in [6] and in [7] was inactive. The compound was called inactive in test [8], in test [9] and in [10].

On to `ClCc1ccccc1CCl`, for which the half-maximal activity concentration (AC50) in test [1] is 18.3 µM (active); in [4] it was 22.6 µM (active); in test [5] it was 33.4 µM (active); in test [7], 33.4 µM (active); in [9], 22.4 µM (active); in test [10], 16.5 µM (active). For the same compound, the compound was classed as inactive in test [2], in test [3] and in test [8].

As for `Cc1cc(Cl)ccc1OCCCC(=O)O`, the result in test [1], in test [2], in test [3], in test [4], in test [5] and in test [6] was inactive. The compound was called inactive in test [7], in [8], in test [9] and in test [10].

On to `CC(C)[C@H](C(=O)OC(C#N)c1cccc(Oc2ccccc2)c1)c1ccc(OC(F)F)cc1` (stereo partly drawn), for which the concentration at half-maximal activity (AC50) in [1] is 0.396 µM (active). Besides, the compound was called inactive in [2], in test [3], in test [4], in [5], in test [6] and in [7]. The compound was classed as inactive in test [8], in test [9] and in test [10].

Regarding `CCCCC(CC)C(=O)Cl` (stereo not drawn), the outcome in test [1], in [2], in [3], in [4], in [5] and in test [6] was inactive. The result in test [7], in test [8], in [9] and in [10] was inactive.

By AC50 is commonly meant the midpoint of the concentration-response curve, whichever way the signal moves.
